This test can be described thus: Peg3 promoter luciferase inhibitors, potency, dose response, cell-based, HeLa, CREF/GAPDH counter-screen panel (AID 624167). Particulars: CREF/GAPDH counter-screens; run 2, dose range 1, at 100 µM (top of the series). For orientation: A counterscreen serves to expose hits that act by an unwanted route or on another target.
For orientation: inhibition means the relative decrease from the control value, in per cent. As for `O=c1cnnc(N/N=C/c2ccccn2)[nH]1`, the inhibition amounted to 9.22%.

Turning to `CN(C)c1c([N+](=O)[O-])cc(N2C(=O)C=CC2=O)cc1[N+](=O)[O-]`, the inhibition is 98.5%.

Consider `C=CCc1cccc(/C=N/NC(=O)C(C)Nc2cccc(C)c2)c1O` (stereo not drawn), for which the inhibition stood at 5.69%.

As to `CC(C)(C)c1ccc(Cn2c(=O)cnc3ccccc32)cc1`, the inhibition was found to be 96.6%.

For `O=C1C=CC(=O)N1c1ccc(-c2nc3ccccc3o2)cc1`, the inhibition was 90.3%.

In the case of `CN=c1sc2c(n1C)C(=O)c1ccccc1C2=O`, the inhibition is 87.2%.

Turning to `O=C(N/N=C/c1cc([N+](=O)[O-])ccc1O)c1ccc(COc2ccc3c(c2)CCC3)o1`, the inhibition is -2.8%.

On to `COc1ccc2c(c1)c(=Cc1ccc(N(C)C)cc1)c1cc(-c3ccccc3)[n+](C)n12`, for which the inhibition came to 99.9%.

For `Cc1nc(C)c(C(=O)N/N=C/c2cc(Br)ccc2O)s1`, the inhibition stood at 6.13%.

Take `O=C(Nc1ccc(Cc2ccncc2)cc1)c1ccc([N+](=O)[O-])o1`: the inhibition turned out to be 95.3%.

Turning to `CCCC(=O)NC(c1ccc(Cl)cc1)c1ccc2cccnc2c1O` (stereo not drawn), the inhibition is 70.1%.

Take `O=C(CNC(=O)C(c1ccccc1)c1ccccc1)N/N=C/c1ccc(O)cc1O`: the inhibition turned out to be 22.3%.

As to `O=C(Nc1ccccc1)c1nc[nH]c1C(=O)NCCCCCCNC(=O)c1[nH]cnc1C(=O)Nc1ccccc1`, the inhibition is 83%.

With `O=C(O)c1ccc(N/N=C/c2ccc(OC(=O)c3cccc(Cl)c3)cc2)cc1`, the inhibition amounted to 97.2%.

Take `COc1ccc(/C=C2\SC(=S)N(CCCC(=O)NNC(=O)c3ccccc3O)C2=O)cc1`: the inhibition amounted to 72.3%.

For `CN(C)c1ccc(C=c2c3ccccc3n3c2cc(-c2ccccc2)[n+]3C)cc1`, the inhibition was found to be 100%.

As for `O=C(CCl)N1c2ccccc2Sc2ccc3ccccc3c21`, the inhibition worked out at 100%.

For the compound `CC(=O)c1cccc(-c2ccnc3c2CC(C(=O)Nc2cccc(NS(C)(=O)=O)c2)O3)c1` (stereo not drawn), the inhibition was 52%.

As to `Cc1cc(Br)ccc1NC(=O)CNC(=O)Cn1ncc(Cl)c(Cl)c1=O`, the inhibition came out at 98.9%.

Turning to `COc1ccc(/C=C2/CCCC(CN(C)C)C2=O)cc1` (stereo not drawn), the inhibition was 67.1%.

Turning to `Cc1ccsc1/C=N/Nc1cccc(C(=O)O)c1`, the inhibition is 96.5%.

As to `CCC(c1ccc(O)c(O)c1)C(CC)c1ccc(O)c(O)c1` (stereo not drawn), the inhibition was found to be 99.5%.

On to `C=CCn1c(COc2ccccc2)nnc1SC(C)C(=O)N/N=C/c1cc(Cl)ccc1O` (stereo not drawn), for which the inhibition is 59.9%.

With `Cc1ccc(NC(=S)NC(=O)c2ccc(F)cc2)cc1S(=O)(=O)Nc1ccccc1Cl`, the inhibition came out at 55.6%.

Turning to `CCCCCCN1C=C/C(=C\C=C(C#N)C#N)c2ccccc21`, the inhibition amounted to 22.9%.

In the case of `Cc1ccc(C(C[N+](=O)[O-])Sc2ccc(N)cc2)cc1` (stereo not drawn), the inhibition was found to be 99.2%.

On to `CCC(=O)NC(c1ccc(C)cc1)c1ccc2cccnc2c1O` (stereo not drawn), for which the inhibition was found to be 53.6%.

As for `CCc1ccc(/C=C2\SC(=S)N(CCCC(=O)Nc3cc(C)on3)C2=O)cc1`, the inhibition turned out to be 84.8%.

For `CS(=O)(=O)Nc1cccc(NC(=O)C2Cc3c(-c4cccc(F)c4)ccnc3O2)c1` (stereo not drawn), the inhibition was 73.6%.

For the compound `O=[N+]([O-])c1ccc(S(=O)(=O)c2ccccc2)nc1`, the inhibition amounted to 94.5%.

As to `CCc1ccn2cc(-c3ccc4c(c3)OCO4)nc2c1`, the inhibition was found to be 97.5%.

For the compound `O=C(N/N=C/c1sc(N2CCOCC2)nc1-c1ccccc1)c1cccc(S(=O)(=O)N2CCCC2)c1`, the inhibition came to 42.2%.

For the compound `CCN(CC)S(=O)(=O)c1cccc(C(=O)N/N=C(\C)c2ccc(O)cc2O)c1`, the inhibition is -50.5%.
